Results published in the antibiotic and cytotoxicity screens of Wong et al. (2023).
Screen size: about 39,000 compounds; about 3,300 (8.5%) were called active. For the sample, actives were picked, then their nearest neighbours and some compounds at random.

What follows are compounds tested on HepG2 (assay: cytotoxicity call (relative viability < 0.9)). Details: 10 µM.
In the case of `CN1C(=O)c2cc(NC(=O)C3CCOCC3)ccc2OC[C@H]2O[C@H](CC(=O)NCc3ccccc3F)CC[C@H]21`, the cytotoxicity call is reported as “inactive”. `C[C@@H]1CN([C@H](C)CO)C(=O)c2cc(NC(=O)Nc3ccc(F)cc3)ccc2O[C@@H](C)CCCCO[C@H]1CN(C)S(=O)(=O)c1ccc(F)cc1` was tested, and the cytotoxicity call was “active”. With `Cc1noc(C)c1NC(=O)N(C)C[C@H]1Oc2ccc(NC(=O)Nc3ccc(C(F)(F)F)cc3)cc2CC(=O)N([C@@H](C)CO)C[C@@H]1C` the cytotoxicity call was “inactive”. In the case of `C[C@H](CO)N1C[C@H](C)[C@@H](CN(C)S(=O)(=O)c2cn(C)cn2)Oc2ncc(/C=C/c3ccccc3)cc2C1=O`, the cytotoxicity call is reported as “inactive”. In the case of `Cc1ccc(S(=O)(=O)Nc2cccc3c2O[C@H](CN(C)S(=O)(=O)c2cccs2)[C@@H](C)CN([C@@H](C)CO)C3=O)cc1`, the cytotoxicity call is reported as “inactive”. With `COC1C=CC23c4cc5c(cc4CN(CC2O)C3C1)OCO5` (centres undefined) the cytotoxicity call was “inactive”. For `C[C@H]1CN([C@@H](C)CO)C(=O)c2cc(NC(=O)Nc3ccccc3)ccc2O[C@H]1CN(C)Cc1ccc(C(=O)Nc2ccccc2N)cc1`, the cytotoxicity call was “inactive”. In the case of `C[C@@H]1CCCCO[C@H](CN(C)C(=O)Nc2cccc3ccccc23)[C@@H](C)CN([C@@H](C)CO)C(=O)c2cc(NS(C)(=O)=O)ccc2O1`, the cytotoxicity call is reported as “inactive”. In the case of `C[C@H]1CCCCO[C@H](CN(C)C(=O)Nc2cccc3ccccc23)[C@@H](C)CN([C@@H](C)CO)C(=O)c2cc(NC(=O)CCC(F)(F)F)ccc2O1`, the cytotoxicity call is reported as “active”. For `C[C@H](CO)N1C[C@H](C)[C@@H](CN(C)C(=O)Cc2cccnc2)Oc2cc(C#CC3(O)CCCC3)ccc2S1(=O)=O`, the cytotoxicity call was “inactive”. For `C[C@@H]1CCCCO[C@@H](CN(C)C(=O)Nc2cccc3ccccc23)[C@@H](C)CN([C@H](C)CO)C(=O)c2cc(NS(=O)(=O)c3cccs3)ccc2O1`, the cytotoxicity call was “inactive”. In the case of `Cc1ccc(S(=O)(=O)N(C)C[C@H]2Oc3ccc(NC(=O)Nc4cccc5ccccc45)cc3CC(=O)N([C@@H](C)CO)C[C@H]2C)cc1`, the cytotoxicity call is reported as “inactive”. With `C=CCN1C(=O)[C@@]2(O[C@@H](CCO)[C@H]([Si](C)(C)F)[C@H]2C)c2cc(N3C(=O)c4cccc5cccc3c45)ccc21` the cytotoxicity call was “inactive”. In the case of `C[C@H]1CN([C@@H](C)CO)C(=O)c2cc(NC(=O)Nc3ccc4c(c3)OCO4)ccc2O[C@@H]1CN(C)C(=O)Nc1cccc2ccccc12`, the cytotoxicity call is reported as “inactive”. With `C[C@@H]1CCCCO[C@H](CN(C)C(=O)C2CCCCC2)[C@@H](C)CN([C@H](C)CO)C(=O)c2cc(NS(=O)(=O)c3ccc(Cl)cc3)ccc2O1` the cytotoxicity call was “inactive”. In the case of `CC(=O)Nc1ncc(CN2CCOCC2)s1`, the cytotoxicity call is reported as “inactive”. In the case of `COc1ccc(S(=O)(=O)Nc2cccc3c2O[C@H](CN(C)Cc2ccc(Oc4ccccc4)cc2)[C@@H](C)CN([C@@H](C)CO)C3=O)cc1`, the cytotoxicity call is reported as “inactive”. `C[C@@H]1CCCCO[C@@H](CN(C)Cc2ccccc2)[C@@H](C)CN([C@H](C)CO)C(=O)c2cc(NC(=O)Nc3cccc4ccccc34)ccc2O1` was tested, and the cytotoxicity call was “inactive”. In the case of `COc1ccc(S(=O)(=O)Nc2ccc3c(c2)C(=O)N([C@H](C)CO)C[C@@H](C)[C@@H](CN(C)C(=O)C2CCCCC2)OCCCC[C@H](C)O3)cc1`, the cytotoxicity call is reported as “inactive”. With `CN1CCN(C(=O)C[C@@H]2C=C[C@@H](NC(=O)Nc3ccccc3F)[C@@H](CO)O2)CC1` the cytotoxicity call was “inactive”. `CN1CCN(C(=O)C[C@@H]2C=C[C@H](NC(=O)Nc3ccccc3F)[C@H](CO)O2)CC1` was tested, and the cytotoxicity call was “inactive”. `N#CCNC(=O)Cc1ccccc1` was tested, and the cytotoxicity call was “inactive”. `Cc1cc(C(=O)Nc2cccc3c2O[C@H](CN(C)Cc2ccccc2)[C@@H](C)CN([C@@H](C)CO)C3=O)n(C)n1` was tested, and the cytotoxicity call was “inactive”. In the case of `C=CCN1C(=O)[C@]2(O[C@H](CCO)[C@@H]([Si](C)(C)c3ccc(OC)cc3)[C@@H]2C)c2cc(N(C=O)c3ccccc3)ccc21`, the cytotoxicity call is reported as “active”. With `Cc1ccc(S(=O)(=O)Nc2ccc3c(c2)CC(=O)N([C@H](C)CO)C[C@@H](C)[C@H](CN(C)Cc2ccc(-c4ccccc4)cc2)O3)cc1` the cytotoxicity call was “active”. With `C[C@@H]1CN([C@@H](C)CO)C(=O)c2cc(NC(=O)NC3CCCCC3)ccc2O[C@@H](C)CCCCO[C@@H]1CN(C)CC1CCCCC1` the cytotoxicity call was “inactive”. In the case of `C[C@H](CO)N1C[C@H](C)[C@H](CN(C)S(=O)(=O)c2ccc(F)cc2)Oc2c(NC(=O)c3cnccn3)cccc2C1=O`, the cytotoxicity call is reported as “inactive”. `CCc1cc(C(N)=O)c(N)s1` was tested, and the cytotoxicity call was “inactive”. In the case of `C[C@@H]1CN([C@H](C)CO)C(=O)c2cccc(NC(=O)C3CCCCC3)c2O[C@H]1CN(C)Cc1ccc(C(=O)Nc2ccccc2N)cc1`, the cytotoxicity call is reported as “inactive”. With `C[C@@H]1CN([C@H](C)CO)C(=O)Cc2cc(NC(=O)CCC(F)(F)F)ccc2O[C@H]1CN(C)Cc1ccc(-c2ccccc2)cc1` the cytotoxicity call was “active”. For `CO[C@H]1C[C@H](O[C@H]2[C@H](C)O[C@@H](O[C@@H]3/C(C)=C/C[C@@H]4C[C@@H](C[C@]5(C=C[C@H](C)[C@@H](C6CCCCC6)O5)O4)OC(=O)[C@@H]4C=C(C)[C@@H](O)[C@H]5OC/C(=C\C=C\[C@@H]3C)[C@]54O)C[C@@H]2OC)O[C@@H](C)[C@@H]1O`, the cytotoxicity call was “inactive”. `CCCNC(=O)C[C@H]1CC[C@@H]2[C@@H](COc3ccc(NC(=O)c4ccc5c(c4)OCO5)cc3C(=O)N2C)O1` was tested, and the cytotoxicity call was “active”. In the case of `C#CC1(OC(C)=O)CCC2C3CCC4=CC(OC(C)=O)CCC4C3CCC21C` (centres undefined), the cytotoxicity call is reported as “active”. In the case of `C[C@H](CO)N1C[C@H](C)[C@H](CN(C)C(=O)Nc2ccc(C(F)(F)F)cc2)OCCCC[C@H](C)Oc2ccc(NC(=O)Nc3ccc(C(F)(F)F)cc3)cc2C1=O`, the cytotoxicity call is reported as “inactive”. In the case of `C[C@@H]1CCCCO[C@@H](CN(C)Cc2ccc(C(F)(F)F)cc2)[C@@H](C)CN([C@@H](C)CO)C(=O)c2cc(NC(=O)Nc3ccccc3)ccc2O1`, the cytotoxicity call is reported as “inactive”. For `C[C@@H]1CN([C@@H](C)CO)C(=O)c2cc(NC(=O)CCC(F)(F)F)ccc2O[C@@H](C)CCCCO[C@@H]1CN(C)Cc1ccc(C(F)(F)F)cc1`, the cytotoxicity call was “inactive”. In the case of `CC[C@H]1OC(=O)[C@H](C)[C@@H](O[C@H]2C[C@@](C)(OC)[C@@H](O)[C@H](C)O2)[C@H](C)[C@@H](O[C@@H]2O[C@H](C)C[C@H](N(C)C)[C@H]2O)[C@](C)(O)C[C@@H](C)C(=O)[C@H](C)[C@@H](O)[C@]1(C)O`, the cytotoxicity call is reported as “active”. With `Nc1ncnc2c1ncn2[C@@H]1O[C@H](CSCC[C@H](N)C(=O)O)[C@@H](O)[C@H]1O` the cytotoxicity call was “inactive”. In the case of `C[C@@H]1CN([C@@H](C)CO)C(=O)Cc2cc(NC(=O)CCC(F)(F)F)ccc2O[C@@H]1CN(C)Cc1ccc(-c2ccccc2)cc1`, the cytotoxicity call is reported as “inactive”. `COc1ccc(S(=O)(=O)N(C)C[C@@H]2Oc3ccc(NC(=O)CCN4CCOCC4)cc3C(=O)N([C@H](C)CO)C[C@@H]2C)cc1` was tested, and the cytotoxicity call was “inactive”. In the case of `C[C@@H]1CCCCO[C@@H](CN(C)C(=O)Nc2ccc(C(F)(F)F)cc2)[C@H](C)CN([C@H](C)CO)C(=O)c2cc(NC(=O)NC3CCCCC3)ccc2O1`, the cytotoxicity call is reported as “active”. `C[C@@H]1CCCCO[C@H](CN(C)C(=O)Nc2ccccc2)[C@H](C)CN([C@@H](C)CO)C(=O)c2cc(NC(=O)Nc3ccc(F)cc3)ccc2O1` was tested, and the cytotoxicity call was “inactive”. In the case of `C[C@H](CO)N1C[C@H](C)[C@H](CN(C)C(=O)Nc2ccc(C(F)(F)F)cc2)Oc2c(NC(=O)c3ccc(-c4nccs4)cc3)cccc2C1=O`, the cytotoxicity call is reported as “inactive”. In the case of `C[C@@H]1CCCCO[C@@H](CN(C)Cc2ccccc2)[C@H](C)CN([C@H](C)CO)C(=O)c2cc(NC(=O)Nc3cccc4ccccc34)ccc2O1`, the cytotoxicity call is reported as “inactive”. In the case of `C[C@@H]1CCCCO[C@H](CN(C)Cc2ccc(Cl)c(Cl)c2)[C@@H](C)CN([C@H](C)CO)C(=O)c2cc(NC(=O)CCC(F)(F)F)ccc2O1`, the cytotoxicity call is reported as “inactive”. In the case of `C[C@@H]1CN([C@H](C)CO)C(=O)c2cccc(NC(=O)Nc3cccc4ccccc34)c2O[C@@H]1CN(C)C(=O)Nc1ccc(C(F)(F)F)cc1`, the cytotoxicity call is reported as “active”. For `C[C@@H]1CCCCO[C@H](CN(C)S(=O)(=O)c2cn(C)cn2)[C@@H](C)CN([C@@H](C)CO)C(=O)c2cc(NS(=O)(=O)c3cccs3)ccc2O1`, the cytotoxicity call was “inactive”. For `CC(C)NC(=O)Nc1cccc2c1O[C@H](CN(C)Cc1ccc(-c3ccccc3)cc1)[C@@H](C)CN([C@@H](C)CO)C2=O`, the cytotoxicity call was “active”. With `CCO[C@H]1OC(C(N)=O)=C[C@@H](C)[C@@H]1CCCO` the cytotoxicity call was “inactive”. With `Nc1ccc(C(=O)O)c(O)c1` the cytotoxicity call was “inactive”. In the case of `C[C@H](CO)N1C[C@H](C)[C@H](CN(C)Cc2ccc(Oc3ccccc3)cc2)Oc2c(NC(=O)Nc3ccc4c(c3)OCO4)cccc2C1=O`, the cytotoxicity call is reported as “active”. With `C[C@@H]1CN([C@@H](C)CO)C(=O)c2cccc(NC(=O)c3nc4ccccc4s3)c2O[C@H]1CN(C)Cc1ccc(C(=O)Nc2ccccc2N)cc1` the cytotoxicity call was “inactive”. For `C[C@@H]1CN([C@@H](C)CO)C(=O)c2ccccc2-c2ccccc2CO[C@@H]1CN(C)Cc1cccc(C(F)(F)F)c1`, the cytotoxicity call was “inactive”. With `C[C@@H]1CCCCO[C@@H](CN(C)S(=O)(=O)c2ccccc2)[C@@H](C)CN([C@@H](C)CO)C(=O)c2cc(NC(=O)Nc3ccc(F)cc3)ccc2O1` the cytotoxicity call was “inactive”. With `COc1ccc(CN(C)C[C@H]2OCCCC[C@@H](C)Oc3ccc(NC(=O)Nc4ccccc4)cc3C(=O)N([C@H](C)CO)C[C@@H]2C)cc1` the cytotoxicity call was “inactive”. With `C[C@H]1CN([C@@H](C)CO)C(=O)c2cccc(NC(=O)c3cnccn3)c2O[C@@H]1CN(C)C(=O)Nc1ccc(F)cc1` the cytotoxicity call was “inactive”. With `C[C@H](CO)N1C[C@H](C)[C@@H](CN(C)C(=O)Nc2ccc3c(c2)OCO3)Oc2ccc(NC(=O)CCN3CCOCC3)cc2CC1=O` the cytotoxicity call was “inactive”. `O=C(C[C@H]1C[C@@H]2c3cc(NC(=O)Cc4ccncc4)ccc3O[C@@H]2[C@H](CO)O1)NCCN1CCCCC1` was tested, and the cytotoxicity call was “inactive”. `C[C@@H]1CN([C@H](C)CO)C(=O)c2cc(C#CCc3ccccc3)cnc2O[C@@H]1CN(C)C(=O)C1CCOCC1` was tested, and the cytotoxicity call was “inactive”.
